The sample as a whole holds a higher share of hits than the screen did.
D1 allo mod: allosteric modulators of human D1 dopamine receptor; P21728; HEK293 D1, CRE-luciferase, dopamine EC30 potentiation; actives deviate in either direction; B-score at 10 µM; actives 5.9% (n = 58,000); AID 641;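 active = luminescence count or its row- and column-corrected plate score outside the 99.7% band of the plate's sample wells, on either side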
Target sequence (P21728 whole entry, looked up): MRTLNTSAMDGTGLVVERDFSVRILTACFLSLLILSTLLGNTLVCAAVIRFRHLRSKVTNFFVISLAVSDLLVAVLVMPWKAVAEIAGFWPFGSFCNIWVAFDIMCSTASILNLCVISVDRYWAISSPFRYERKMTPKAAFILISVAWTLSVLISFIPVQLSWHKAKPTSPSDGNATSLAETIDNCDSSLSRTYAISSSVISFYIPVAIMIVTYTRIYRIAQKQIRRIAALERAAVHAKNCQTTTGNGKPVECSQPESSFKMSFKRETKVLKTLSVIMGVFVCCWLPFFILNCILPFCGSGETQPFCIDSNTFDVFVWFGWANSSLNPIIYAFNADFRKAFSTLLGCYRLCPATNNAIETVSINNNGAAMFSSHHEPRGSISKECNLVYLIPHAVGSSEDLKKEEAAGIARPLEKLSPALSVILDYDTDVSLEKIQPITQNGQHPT
ROCK2 blocker: inhibitors of human Rho kinase 2. purified ROCK2, Kinase-Glo ATP depletion luminescence. actives 0.35% (n = 60,000). AID 604. inhibition, % at 6 µM. O75116;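 active = inhibition above the screen-wide mean inhibition plus 3 SD, cut at about 18% in these data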;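 also: plate controls were DMSO wells for no effect and Y-27632 control wells after no-enzyme background subtraction for full effect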
PKA inh: PKA (human) kinase inhibition; inhibition, % at 6 µM; PKA Kemptide phosphorylation, Kinase-Glo ATP luminescence; P17612; actives 0.1% (n = 65,000);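 active = inhibition above the screen-wide mean inhibition plus 3 SD, cut at about 21% in these data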
DAT uptake mod: changed human dopamine transporter uptake under cocaine IC80; LLC-PK1 hDAT cells, [14C]-dopamine uptake with cocaine IC80; actives deviate in either direction; actives 1.3% (n = 110,000); Q01959; B-score at 10 µM;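 active = Z score or B-score, a plate-position-corrected score, falls beyond the plate's 99.7% confidence bounds, in either direction; inactive = both scores lie inside the 99.7% bounds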;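 also: scored against the spread of the other compound wells on the same plate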
Numbers without * were called inactive; · = no result shown; ! = not confirmed by another sample.

SMILES | D1 allo mod | ROCK2 blocker | PKA inh | DAT uptake mod
Cc1ccc(-n2c(SCC(=O)NCc3cccs3)nnc2-c2ccoc2C)cc1 | -0.0606 | -2.9 | -10.6 | 2.56*
COc1ccc(-c2nnc(CSc3nc4ccccc4c(=O)n3C)o2)cc1OC | 8.47* | 4.5 | 7.2 | 1.45
CCOc1ccccc1C(=O)N(Cc1ccccc1)Cc1cc2cc3c(cc2[nH]c1=O)OCCO3 | · | · | · | -0.298
COC(=O)N1CCN(c2ccc(OC)cc2)CC1 | 0.181 | -2.8 | -4.0 | -1.53
CC(=O)c1cc2c(cc1NS(=O)(=O)c1ccc3c(c1)OCCO3)OCO2 | 4.09* | -0.1 | 2.9 | 0.112
CCCc1cc2c(=O)c(-c3ccc4c(c3)OCCO4)c(C)oc2cc1OS(C)(=O)=O | · | · | · | 2.76*
COc1ccc(-c2nnn(CC(=O)N(Cc3ccccc3Cl)C(C(=O)NCC3CCCO3)c3ccco3)n2)cc1OC (stereo not given) | · | · | · | 1.01
Cc1ccc(-n2c(=O)[nH]cc(C(=O)Nc3ccc4c(c3)OCCO4)c2=O)cc1C | 0.0929 | 2.7 | -1.3 | -0.0706
Cc1cccc(NC(=O)c2ccc(C3SCC(=O)N3CCc3ccccc3)cc2)c1C (stereo not given) | · | · | · | 2.66*
C=CCn1cc(C(=O)NCc2ccco2)c(=O)c2cc(S(=O)(=O)N3CCCCCC3)ccc21 | 0.524 | 4.6 | 8.3 | 3.26*
CCCCCC(=O)NC(NC(=S)Nc1ccc(S(N)(=O)=O)cc1)C(Cl)(Cl)Cl (stereo not given) | · | · | · | -3.65*
c1ccc(-c2noc(-c3ccncc3)n2)nc1 | -1.23 | -31.3 | -16.9 | -0.0377
COc1ccc(N2CCN(C(=O)c3cc4c(-c5cccc(OC)c5)nn(C)c4s3)CC2)cc1 | 1.19 | 5.2 | 10.9 | 2*
Oc1c(Cl)cc(Cl)cc1/C=N/c1nccs1 | · | · | · | 4.36*
c1ccc(Nc2c3c(nc4ncnn24)CCC3)cc1 | -4.81* | 3.0 | 7.5 | 0.184
O=C(Nc1ccc(Cl)cc1)OCCn1nnnc1C(c1ccccc1Cl)N1CCOCC1 (stereo not given) | · | · | · | 0.446
Cc1ccn2cc(C(=O)Nc3ccc4c(c3)OCCO4)nc2c1 | -4.49* | -0.2 | -1.8 | -0.337
CCSc1nnc(-c2sc3nnc(-c4ccccc4)c(-c4ccccc4)c3c2N)o1 | · | · | · | 1.58*
CCOC(=O)c1ccc(NC(=O)C2CCN(S(=O)(=O)CC)CC2)cc1 | -2.28 | -2.2 | -4.5 | -7.35*
O=C(NCCCN1CCCCC1)c1ccc2c(=O)n(CCc3ccccc3)c(=O)[nH]c2c1 | -3.72 | · | 1.7 | ·
CCOC(=O)c1[nH]c(=O)[nH]c1COC(=O)c1cc2ccccc2o1 | -0.548 | 9.1 | 6.6 | -1.42
COCCn1c(=O)[nH]c2cc(C(=O)NCCN3CCN(c4cccc(Cl)c4)CC3)ccc2c1=O | -3.46* | · | 3.7 | 0.544
COc1ccc2cc3c(N)c(C(=O)NCc4ccco4)sc3nc2c1 | -0.123 | 19.5* | -5.8 | -0.305
Cc1ccc(-c2nc(-c3cccnc3)no2)cc1 | -4.92* | 15.7 | 12.2 | -0.0181
COc1cc2[nH]c(=O)n(CCCCCC(=O)N3CCN(c4ccccc4)CC3)c(=O)c2cc1OC | · | · | 0.7 | 3.52*
SMILES | D1 allo mod | ROCK2 blocker | PKA inh | DAT uptake mod
CC1CCCCC1NS(=O)(=O)c1ccc(-n2cnnn2)cc1 (stereo not given) | -2.48* | -12.4 | -0.3 | 0.0419
Cc1cccc(N2CCN(C(=O)C3CCN(S(=O)(=O)c4cccc5cccnc45)CC3)CC2C)c1 (stereo not given) | -3.8* | 4.2 | 5.5 | 0.588
CCOC(=O)CCn1nnc(N)n1 | -4.17* | 3.8 | 11.8 | -0.0657
COc1ccc(C(=O)OCC(=O)NCc2ccco2)cc1OC | 1.11 | 4.2 | 7.5 | 0.435
COc1cccc2c1N1C(=O)c3c(C(=O)O)cccc3C1CC2(C)C (stereo not given) | 0.0562 | -1.7 | -5.9 | 0.313
CC(C)(C)NC(=O)c1ccc2c(c1)N(CC(=O)N1CCN(c3ccc(F)cc3)CC1)C(=O)C(C)(C)O2 | -0.255 | 2.6 | -1.3 | 2.59
COc1ccc(OC)c(NC(=O)CSc2nnc(CCCO)n2-c2ccccc2)c1 | -0.737 | 6.2 | 11.9 | 2.91*
COc1ccccc1N1CCN(C(=O)c2ccc(NC(C)=O)cc2)CC1 | -0.712 | 3.6 | 0.1 | -3.1*
Cc1nc2cc(-c3ccc(Cl)cc3)nn2c(C)c1CCC(=O)NCc1ccco1 | · | · | · | -0.0131
CCCn1c(SCC(N)=O)nnc1-c1ccco1 | -3.19* | · | 8.8 | -0.558
Nc1nc2ccc(Oc3ccccc3)cc2s1 | -4.54* | -0.7 | -7.9 | -0.844
Cc1ccc(-n2ncc3c(NCc4cccnc4)ncnc32)c(C)c1 | · | -19.0 | -0.7 | ·
CC(C)C1N=C2c3ccccc3N=C(SCc3cc(=O)n4cc(Cl)ccc4n3)N2C1=O (stereo not given) | 3.17 | 0.7 | 4.2 | -7.11*
COCc1cc(C)nc(OCC(=O)N/N=C\c2cc(C)n(-c3cccc(C(F)(F)F)c3)c2C)c1C#N | · | · | · | 1.9
Cc1cc(NC(=O)CSc2nc3ccccc3c(=O)n2Cc2ccccc2)no1 | 3.02 | 0.8 | 4.8 | -8.15*
COc1ccc(N2CCN(C(=O)C(C)(C)Oc3ccc(Cl)cc3)CC2)cc1 | 0.245 | 1.4 | 3.3 | -0.833
CCOC(=O)CSc1nc(C)c2ccc(C)cc2n1 | · | · | · | 0.785
Cc1cnn(-c2ccc3nnc(-c4ccc(Cl)cc4)n3n2)c1 | · | · | · | -0.443
CCSc1nnc(-c2cccc(S(=O)(=O)N(C)C)c2)n1-c1cc(OC)ccc1OC | 0.604 | 1.2 | 1.5 | 0.137
CC(C)Nc1nc(NC(C)(C)C)nc(Oc2ccc(=O)n(-c3ccccc3)n2)n1 | · | · | · | 0.216
Cc1cccc(OCC(=O)NC(=S)Nc2ccc(S(=O)(=O)NC3CCCCC3)cc2)c1 | · | · | · | -0.00529
Brc1ccc2[nH]ncc2c1 | 0.201 | 29.8* | 11.6 | 0.909
C/C=C/C=C\C(=O)Nc1cccc(C2=NOC3(C2)C[C@@H](C(N)=O)N(C(=O)c2cc([N+](=O)[O-])cc([N+](=O)[O-])c2C)C3)c1 (stereo not given in full) | · | · | · | -1.09
COc1cccc(-n2ccnc2SCC(=O)Nc2cc(OC)ccc2OC)c1 | 0.444 | 8.0 | 8.3 | 1.52*
COc1ccccc1NC(=S)N1CCC(c2nc3cc(C)c(C)cc3[nH]2)CC1 | · | · | · | -2.31*
SMILES | D1 allo mod | ROCK2 blocker | PKA inh | DAT uptake mod
O=C(NC1CCCCC1)c1ccccc1NC(=O)C1CC(=O)N(c2ccc(Cl)cc2)C1 (stereo not given) | · | · | · | 0.0436
Cn1c(SCCOc2ccccc2Cl)nnc1-c1cccs1 | · | · | · | 0.785
O=C(CSc1nc2ccsc2c(=O)n1Cc1ccccc1)NCc1ccco1 | -2.23* | · | 5.8 | -0.0983
COc1ccc(-c2nnc(-c3cccs3)o2)cc1OC | 4.63 | 1.3 | -2.2 | -0.541
COC(=O)c1sc2ccccc2c1N | 2.85 | 7.8 | 2.0 | -0.127
Cc1ccc(-n2ncc3c(N4CCN(c5ccccc5)CC4)ncnc32)c(C)c1 | -3.97* | -9.0 | 2.1 | 0.0664
COC(=O)C1=C[C@@H](C(=O)OC)[C@@H]2C3=C(C(=O)[C@@]2(C)NC(=O)c2ccccc2)[C@H](c2ccccc2)[C@@H]2C(=O)NC(=O)[C@@H]2[C@@H]3C1 | · | · | · | -0.286
Cc1ccc(-n2c(=O)[nH]cc(C(=O)Nc3ccc4c(c3)OCCO4)c2=O)cc1 | -5.04* | 4.2 | 8.8 | 0.753
CC1=NC(Nc2nc(C)c3ccccc3n2)=NC(C)(C)C1 | -4.08* | 1.5 | 4.4 | 0.29
O=c1c2ccccc2nc2n1CC/C2=C\c1ccccc1[N+](=O)[O-] | · | · | · | -0.00423
CCN(CC)C(=O)Oc1ccc2c(=O)c(-c3ccc(OC)cc3)coc2c1 | · | 6.0 | 10.1 | -0.0509

From PubChem
